Hit rate of the full screen: of about 420,000 compounds, about 50,000 (12%) were called active. About 26% were inconclusive and are not listed. For the sample, actives were picked, then their nearest neighbours and some compounds at random. A number with no mark means an inactive call. Calls come from the whole dose curve; as a rule, active = well fitted inhibition curve with a large enough effect; inconclusive = small, poorly fitted or top-dose-only effect; inactive = flat fitted curve, though single readings scatter.
% is set by controls: 0 for no effect and ±100 for the full control effect; potency is the fitted concentration of half-maximal effect.

The assay can be described thus: qHTS for Inhibitors of human tyrosyl-DNA phosphodiesterase 1 (TDP1): qHTS in cells in presence of CPT. Note: nearly all actives have a fitted effect of over 55% in size. The following applies: chicken DT40 Tdp1-/-;hTDP1 cells + 20 nM CPT, ATP luminescence, 48 h; series mostly up to 46.2 µM; activity change, negative = growth inhibition: at the top concentration. In short, it runs like this:
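Cell growth measured by CellTiter-Glo luminescence after a minimum 48 h, 37 C compound exposure with 20 nM CPT in Tdp1-knockout DT40 cells stably expressing hTDP1, seeded 400/well; qHTS titration format.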
For the compound `CCC(C)NC(=O)C1c2ccccc2Oc2ccccc21` (stereo unspecified), the “activity change, negative = growth inhibition” value is -14.2%.

`CCCCNC(=O)C[C@@H]1C[C@@]2(C(=O)OCC)CCC=C2N(Cc2cccc3ccccc23)C1=O`: the Potency is 16.4 µM (active).

Take `Cc1n[nH]c(=O)c2c1nnn2Cc1ccc(F)cc1`: the “activity change, negative = growth inhibition” value was -4.85%.

With `COc1cccc(NC(=S)C(C#N)=C2N(C)c3ccccc3N2C)c1`, the “activity change, negative = growth inhibition” value is 2.93%.

In the case of `O=C(NC1CC1)C(Cc1ccccc1)NS(=O)(=O)c1ccccc1F` (stereo unspecified), the Potency is 16.4 µM (active).

As for `N#Cc1cccc(NC(=O)COC(=O)c2ccccc2C(=O)c2ccc(Cl)c([N+](=O)[O-])c2)c1`, the Potency is 20.6 µM (active).

Regarding `COc1ccccc1CNCc1cccs1`, the “activity change, negative = growth inhibition” value was -5.33%.

Consider `CC(C)c1cc(CN2CCOCC2)cc(C(C)C)c1O`, for which the “activity change, negative = growth inhibition” value is 13.7%.

As to `COc1ccccc1N1CC(C(=O)Nc2ccc(S(=O)(=O)N3CCOCC3)cc2)CC1=O` (stereo unspecified), the “activity change, negative = growth inhibition” value is -22%.

On to `Cc1ccc(-c2csc(C(C#N)=C(O)CN3CCN(C(=O)c4ccco4)CC3)n2)cc1`, for which the “activity change, negative = growth inhibition” value was 10.4%.

As to `O=C(Nc1nnc(CCOCCOCCc2nnc(NC(=O)c3ccco3)s2)s1)c1ccco1`, the “activity change, negative = growth inhibition” value was -11.4%.

Regarding `Cc1ccccc1CSc1nnc(-c2ccccc2)c(=O)[nH]1`, the “activity change, negative = growth inhibition” value was 6.06%.

Consider `CC(C)c1nnc(NC(=O)C2CC(=O)N(CCc3ccc(F)cc3)C2)s1` (stereo unspecified), for which the “activity change, negative = growth inhibition” value is 7.52%.

On to `Cc1ccc(C)c(S(=O)(=O)N2CCN(c3ncnc4sccc34)CC2)c1`, for which the Potency was 11.6 µM (active).

For the compound `CC1CCc2c(sc3nc4n(c(=O)c23)CCS4)C1` (stereo unspecified), the “activity change, negative = growth inhibition” value was -28.3%.

Take `Cc1ccc(-n2c(C)cc(C(=O)CSc3nnc4ccccn34)c2C)cc1`: the Potency was 23.1 µM (active).

Regarding `COC(=O)[C@@]12C[C@@H](CC(=O)N3CCC(c4ccccc4)CC3)C(=O)N(Cc3ccccc3)C1=CCC(C)(C)C2`, the Potency is 18.4 µM (active).

Take `COc1ccc(C)cc1S(=O)(=O)Nc1cccc(Cl)c1Cl`: the “activity change, negative = growth inhibition” value was -10.9%.

With `COC(=O)Cc1ccc(Oc2ncc(C(F)(F)F)cc2Cl)cc1`, the “activity change, negative = growth inhibition” value is -15.1%.

Take `CCCCOc1ccc(-c2nnc(-c3ccco3)o2)cc1`: the “activity change, negative = growth inhibition” value was -21.4%.

Take `CC1(C(=O)O)CCN1C(=O)/C=C/c1ccccc1` (stereo unspecified): the “activity change, negative = growth inhibition” value is -1.88%.

`CCOCCCn1c(SCC(=O)Nc2ccc(CC)cc2)nc2ccccc2c1=O`: the Potency is 14.6 µM (active).

Turning to `CC(C)(C)c1ccc(C(=O)N2CCC(C(=O)N3CCCCC3)CC2)cc1`, the Potency entry is “inactive”.

As to `CC(C)(C)OC(=O)CNC(=O)c1[nH]cnc1C(=O)N[C@@H](CCCCN)C(=O)OC(C)(C)C`, the “activity change, negative = growth inhibition” value is -1.96%.

For `CC(C)CN1CC(C)C(=O)N(c2ccccc2)C1=S` (stereo unspecified), the “activity change, negative = growth inhibition” value is -13.8%.

For `Cc1ccc(S(=O)(=O)N2CCN(c3ccccc3)CC2)cc1C`, the “activity change, negative = growth inhibition” value was 4.16%.

`COc1ccc(/C=N/N=C2/C(=O)Nc3ccccc32)cc1O`: the “activity change, negative = growth inhibition” value is -26.3%.

For `O=C(COC(=O)c1cccnc1Cl)Nc1ccc(S(=O)(=O)N2CCOCC2)cc1`, the “activity change, negative = growth inhibition” value was -4.85%.

Take `COc1cccc(C(=O)CC(=O)C(=O)Nc2ccc([N+](=O)[O-])cc2C)c1`: the Potency is 23.1 µM (active).

`COc1ccc(CNC(=O)CCC(=O)Nc2nnc(C(C)C)s2)cc1`: the “activity change, negative = growth inhibition” value was 2.44%.

For the compound `COc1ccc2sc(-c3ccc(N(C)C)cc3)c(-c3ccc4cc[nH]c4c3)c2c1`, the “activity change, negative = growth inhibition” value was -26.4%.

Take `CC1(C)C(c2cccs2)=[N+]([O-])C2(CCCCC2=O)N1O` (stereo unspecified): the “activity change, negative = growth inhibition” value is 9.95%.

As to `C=CCn1c(SCC(=O)NC(=O)Cc2ccccc2)nc2ccccc2c1=O`, the “activity change, negative = growth inhibition” value was 0.809%.

With `CCC1CCCCN1C(=O)Cn1c(=O)n(CCCCCC(=O)NCc2ccccc2)c(=O)c2sccc21` (stereo unspecified), the Potency was 16.4 µM (active).

Regarding `Cc1ccc(C)c(NC(=O)C(OC(=O)c2ccc(C)s2)c2ccccc2)c1` (stereo unspecified), the “activity change, negative = growth inhibition” value is -17.8%.

Regarding `NC(=O)c1c(NC(=O)c2ccccc2)sc2c1CCCC2`, the “activity change, negative = growth inhibition” value was -16.3%.

With `O=[N+]([O-])c1ccc2c(c1)C(N1CCOCC1)/C(=C/C1(O)CCCCC1)O2` (stereo unspecified), the “activity change, negative = growth inhibition” value is 1.25%.

With `CCCSc1ncc(Cl)c(C(=O)Nc2c(C(=O)Nc3ccccc3)oc3ccccc23)n1`, the “activity change, negative = growth inhibition” value is -28.7%.

Consider `Cc1ccc2nc(SCC(=O)N3CC(C)OC(C)C3)nc(=O)n2c1` (stereo unspecified), for which the “activity change, negative = growth inhibition” value is 15.6%.

Turning to `CCOc1ccc(CC(=O)NCCc2csc3nc(-c4ccccc4F)nn23)cc1`, the “activity change, negative = growth inhibition” value was -27.1%.

As to `Nn1c(Cc2cccc3ccccc23)nnc1SCC(=O)N1CC(=O)Nc2ccccc21`, the “activity change, negative = growth inhibition” value was -6.43%.

Turning to `CN(C)CCCNC(=S)NCc1ccc(Cl)cc1`, the “activity change, negative = growth inhibition” value was -11.7%.

In the case of `COc1ccccc1C1CN(CCNC(=O)C2=CCCC2)Cc2ccccc2O1` (stereo unspecified), the activity change, negative = growth inhibition is -9.51% [at 9.04 µM].

For the compound `COc1ccc(CNC(=O)COC(=O)c2c(C)nn(-c3ccccc3)c2C)cc1OC`, the “activity change, negative = growth inhibition” value is -1.35%.

For the compound `Cc1cccc(NC(=O)Cn2c(=O)n(CCC(C)C)c(=O)c3cccnc32)c1`, the “activity change, negative = growth inhibition” value was -24.7%.

`O=C(Cc1coc2ccc3ccccc3c12)NCc1cccs1`: the “activity change, negative = growth inhibition” value is -27.8%.

Consider `Cc1ccc(CNC(=O)c2cccnc2Cl)cc1`, for which the “activity change, negative = growth inhibition” value was 5.47%.

Take `COc1cc(NC(=O)c2nc3ccccc3nc2C)cc(OC)c1OC`: the “activity change, negative = growth inhibition” value was -29.3%.

For the compound `COc1ccc(/C=N/NS(=O)(=O)c2ccc(NC(C)=O)cc2)cc1`, the “activity change, negative = growth inhibition” value is -22.2%.

As to `O=C(CCCN1C(=O)c2ccccc2C1=O)Oc1ccc(Cl)cc1`, the “activity change, negative = growth inhibition” value is 1.06%.

For `COc1ccc(C(CNC(=O)c2cccnc2SC)N2CCOCC2)cc1` (stereo unspecified), the “activity change, negative = growth inhibition” value was -20.3%.

`CC(C)=N/N=C1/NC(=O)C(Cc2ccccc2)S1` (stereo unspecified): the “activity change, negative = growth inhibition” value was 8.07%.

In the case of `CC(C)N(C)C(=O)CCc1nnc(CCc2c[nH]c3ccccc23)o1`, the “activity change, negative = growth inhibition” value was -6.4%.

With `Cc1ccc(-c2nnc(Nc3ccc(C(=O)N(C)C)cc3)c3ccccc23)cc1S(N)(=O)=O`, the “activity change, negative = growth inhibition” value is -0.81%.

Regarding `O=C(NCc1ccncc1)C1CCN(C(=O)c2cccc(Cl)c2)CC1`, the “activity change, negative = growth inhibition” value is 3.42%.

Consider `COc1ccc(S(=O)(=O)N(C)C[C@@H]2Oc3ccc(NS(=O)(=O)c4cn(C)cn4)cc3C(=O)N([C@@H](C)CO)C[C@@H]2C)cc1`, for which the “activity change, negative = growth inhibition” value is -5.54%.

With `O=C(NC(Cc1ccc(O)cc1)C(=O)O)/C(=C/c1ccccc1)NC(=O)c1ccccc1` (stereo unspecified), the “activity change, negative = growth inhibition” value is -11.8%.

Turning to `CC(C)(C)NC(=O)C(CCc1ccccc1)n1c(=O)c(-c2ccccc2)nc2ccccc21` (stereo unspecified), the Potency is 5.17 µM (active).

Turning to `O=c1c2ccccc2nc2n1C1(CCCCC1)Cc1ccccc1-2`, the Potency was 16.4 µM (active).

With `CC(=O)c1ccc(NC(=O)C(C)N(C)CC(=O)Nc2ccccc2Cl)cc1` (stereo unspecified), the “activity change, negative = growth inhibition” value was -5.9%.

Turning to `O=C(OCC(=O)N1CCCCCC1)c1ccc(Br)c(S(=O)(=O)N2CCOCC2)c1`, the “activity change, negative = growth inhibition” value was -9.49%.

Regarding `CCOC(=O)c1c(C)oc2nc(C)nc(N3CCN(c4ccc(OC)cc4)CC3)c12`, the Potency was 7.31 µM (active).

For the compound `O=C(CN1CCN(S(=O)(=O)c2ccc(Cl)s2)CC1)NCc1ccc(Cl)cc1`, the “activity change, negative = growth inhibition” value is -21%.

On to `COc1cc2ccc(C(C)=O)c(O)c2cc1OC`, for which the “activity change, negative = growth inhibition” value was 9.28%.

For the compound `COC(=O)COc1ccc2c(c1C)O/C(=C\c1ccco1)C2=O`, the “activity change, negative = growth inhibition” value is -7.39%.

For `CCOC(=O)N1CCN(c2cc(C)c([N+](=O)[O-])cc2F)CC1`, the Potency was 20.6 µM (active).

The record behind these values is PubChem BioAssay AID686979 (National Center for Advancing Translational Sciences (NCATS), 2013).
